This passage reports growth results from PubChem BioAssay (NCI).

The panel holds about 83,000 compounds, 20% with a hit somewhere; the sample as a whole holds those more often.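 The endpoint reported here, percent growth, reads 100 for growth as untreated, 0 for no net growth and -100 for all cells dead.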 Values without a mark were called inactive. Calls of active or inactive are those of the source. How the source made its calls: active means growth percent below 10; inactive means the rest.

This assay deals with HL-60(TB) leukemia. Nature of the assay: NCI-60 one-dose screen, 48 h (100 = growth as untreated, 0 = no growth, -100 = all killed). The settings on record: 10 µM unless noted.
As to `CCOc1ccc(/C=N/N=C(N)N)cc1OCC`, the growth is 64.5%. On to `CNC(=S)Sc1ccc([N+](=O)[O-])cc1[N+](=O)[O-]`, for which the growth was -14.6% (active). Take `C=C(C)[C@@H]1CC[C@@]2(C(=O)O)CC[C@]3(C)C(CCC4[C@@]5(C)CCC(OS(=O)(=O)c6ccccc6)C(C)(C)C5CC[C@]43C)C12` (stereo not given in full): the growth is 21.4%. In the case of `O=C(CSc1nc(-c2ccccc2)[nH]c1S(=O)(=O)c1ccccc1)NC1CC1` it was 101%; in that of `COc1cc(NC(=O)C#Cc2ccccc2)c(OC)cc1Cl`, 42.7%. Under `CCCCNC(=O)Oc1ccc2c(=O)c3sc4c(=O)c5ccccc5c(=O)c4c3c(=O)c2c1` stands -43.3% (active); under `COc1ccc(C(=O)/C=C/c2cc3ccccc3[nH]c2=O)cc1`, 33.7%; under `c1cnc2[nH]cc(-c3csc(-c4cn(CCCN5CCOCC5)c5ccccc45)n3)c2c1`, 35.8%. Under `NC(=Nc1ccc(N)cc1)C(N)=Nc1ccc(N)cc1` stands 59.6%; under `CC[C@@H](C[C@H](CCO)c1ccccc1)c1cc2ccccc2o1`, 92.5%; under `OCCN(CCO)c1ccc2ccccc2c1`, 87.9%. For the molecule `Cc1cccc2c3c(sc12)C(c1ccc(Cl)cc1)C(C#N)=C(/N=C/c1ccc(Cl)cc1)O3` (stereo not given), the growth is -22% (active). Under `C1=C(N2CCCC2)CCC1` stands 56.7%; under `CCOC(=O)/C=C1\S/C(=N\Nc2cc(=O)[nH]c3ccc(Cl)cc23)N(c2ccccc2)C1=O`, 0.175% (active). `COc1ccc(NC(=O)c2ccoc2COc2ccccc2)cc1`: the growth is 96.9%.
